Artemis inh – Artemis (human) endonuclease inhibition | 0.78% of 30,000 active | recombinant Artemis, quenched FAM hairpin cleavage fluorescence | Q96SD1 | inhibition, % at 10 µM | AID 686954;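 active means at 10 µM dose, at least 30% inhibition, measured as corrected fluorescence normalized to stimulator and neutral control wells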
Target sequence (Q96SD1 whole entry, looked up): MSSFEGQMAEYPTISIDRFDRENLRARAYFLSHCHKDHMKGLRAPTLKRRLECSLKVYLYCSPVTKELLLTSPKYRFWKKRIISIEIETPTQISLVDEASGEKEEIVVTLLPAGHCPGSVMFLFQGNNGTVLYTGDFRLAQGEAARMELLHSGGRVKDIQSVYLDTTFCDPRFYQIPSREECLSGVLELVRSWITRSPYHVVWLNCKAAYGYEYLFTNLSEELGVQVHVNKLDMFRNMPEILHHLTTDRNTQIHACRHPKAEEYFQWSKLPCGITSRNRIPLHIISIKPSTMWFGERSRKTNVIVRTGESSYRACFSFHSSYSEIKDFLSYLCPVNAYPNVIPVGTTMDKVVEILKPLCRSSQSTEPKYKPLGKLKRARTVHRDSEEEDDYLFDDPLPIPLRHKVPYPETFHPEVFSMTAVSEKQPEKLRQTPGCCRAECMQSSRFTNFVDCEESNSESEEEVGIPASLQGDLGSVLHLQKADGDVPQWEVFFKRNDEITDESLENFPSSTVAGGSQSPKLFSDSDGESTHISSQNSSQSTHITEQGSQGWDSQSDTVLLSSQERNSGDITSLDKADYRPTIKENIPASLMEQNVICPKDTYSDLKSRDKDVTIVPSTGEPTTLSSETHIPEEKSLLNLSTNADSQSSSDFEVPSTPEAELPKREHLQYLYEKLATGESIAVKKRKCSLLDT
Active calls of the source: *. This is one part of a sample in which hits are shown more often than they occur.

How did CCCC(=O)Nc1ccc(N2CCOCC2)cc1 do in these assays?
Artemis inh: -12.5

How did COc1ccccc1C(=O)Nc1ccc(N2CCN(Cc3ccccc3)CC2)cc1 do in these assays?
Artemis inh: 2.8

What do the screens show for `COc1ccc(NC(=S)Nc2ccc(OCc3ccccc3)cc2)cc1OC`?
Artemis inh: -2.6

How did Cc1cc(=O)n2[nH]c(-c3ccc(Cl)cc3)cc2n1 do in these assays?
Artemis inh: -0.7

What do the screens show for `COc1ccccc1NC(=O)CN1CCN(CC(=O)Nc2ccc(OCc3ccccc3)cc2)CC1`?
Artemis inh: 5.0

How did COc1ccc(C2=CC(c3c(C)nn(-c4ccccc4)c3Cl)n3nnnc3N2)cc1OC (stereo not given) do in these assays?
Artemis inh: -4.8

How did O=c1c2ccccc2nc(N/N=C/c2ccc(O)cc2)n1O do in these assays?
Artemis inh: 28.7

Results for O=C1c2ccccc2C(=O)c2c1oc(C(F)(F)F)c2C(=O)c1ccccc1 ?
Artemis inh: 41.6*

How did O=C(c1ccccc1-c1ccccc1)N1CCCC1 do in these assays?
Artemis inh: -10.7

What do the screens show for `O=C(NC1CCCCCCC1)NC1CCCCC1`?
Artemis inh: -3.5

How did Cc1cc(=O)oc(C)c1C(=O)OCC(=O)c1ccc(Cl)cc1 do in these assays?
Artemis inh: -2.6

What do the screens show for `O=c1cc2[nH]c3ccccc3c(=O)n2nc1-c1ccccc1`?
Artemis inh: 17.6

What do the screens show for `Cc1cc(/C=N/n2cnnc2)c(C)n1-c1ccc(OCc2ccc(Cl)cc2)cc1`?
Artemis inh: 32.8*

How did COc1ccc(C(=O)N2c3ccccc3C(=O)OC2c2ccc3c(c2)OCO3)cc1 (stereo not given) do in these assays?
Artemis inh: -7.6

How did COc1ccccc1NC(=O)C(=O)N/N=C(\C)CC(=O)Nc1ccc(OCc2ccccc2)cc1 do in these assays?
Artemis inh: 32.9*

How did Oc1c(Br)cc(C2N=C(c3ccccc3Cl)NO2)cc1Br (stereo not given) do in these assays?
Artemis inh: 31.2*

Results for COC(=O)COc1ccc(C2NC(=O)NC(c3ccccc3)=C2C(C)=O)cc1OC (stereo not given) ?
Artemis inh: 3.7

Results for CC(C)c1ccc(C(=O)CC2(O)C(=O)N(CN3CCOCC3)c3ccccc32)cc1 (stereo not given) ?
Artemis inh: -5.2

How did CC1CCc2c(sc(NS(=O)(=O)c3ccccc3)c2C(=O)OC(C)C)C1 (stereo not given) do in these assays?
Artemis inh: 16.5

How did O=C(c1ccccc1-c1nc2ccccc2[nH]1)N1CCCCC1 do in these assays?
Artemis inh: 0.4

What do the screens show for `O=C1COc2ccc(C(=O)c3ccccc3C(=O)NCc3ccccc3)cc2N1`?
Artemis inh: 0.2

How did O=C([C@H](Cc1ccccc1)NS(=O)(=O)c1ccc(Cl)cc1)N1CC[C@@]2(O)CCCC[C@H]2C1 do in these assays?
Artemis inh: -3.5

How did Clc1ccc(Cn2cc(/C=N/n3cnnc3)c3ccccc32)cc1 do in these assays?
Artemis inh: 3.5

How did c1ccc(-c2nnc3sc(-c4csc5c4CCCC5)nn23)cc1 do in these assays?
Artemis inh: 32.2*

Results for O=C(c1ccccc1)c1nn(-c2ccc(Cl)cc2)c(=O)cc1C(F)(F)F ?
Artemis inh: 1.0

What do the screens show for `CNc1nc(Cl)nc(NC(C)(C)C)n1`?
Artemis inh: 0.4

What do the screens show for `Cc1cc(C)c2c(n1)sc1c(=O)n(Cc3ccccc3Cl)nnc12`?
Artemis inh: 8.8

What do the screens show for `C=CCNC(=S)N/N=C/c1ccc(-c2cc(Cl)ccc2Cl)o1`?
Artemis inh: 1.0

How did Cc1ccc(N=Cc2c(O)n(-c3cc(Cl)ccc3N3CCOCC3)c(=O)c3ccccc23)cc1C do in these assays?
Artemis inh: 5.7

Results for O=C(c1ccccc1)c1cc2ccccc2o1 ?
Artemis inh: -1.3

Results for O=C(NC1CCCCC1)C(c1ccc(F)cc1)N(Cc1ccc2c(c1)OCO2)C(=O)c1cnsn1 (stereo not given) ?
Artemis inh: 1.1

What do the screens show for `Cc1cc(C)n(-c2nc(NCC(C)O)c3c4c(sc3n2)CCCC4)n1` (stereo not given)?
Artemis inh: 39.2*

Results for O=C(O)c1ccccc1C(=O)OCc1ccccc1 ?
Artemis inh: -3.8

What do the screens show for `Cc1onc(-c2ccccc2)c1C(N)=O`?
Artemis inh: 3.1

How did Cc1cc(=O)n(C)c(=O)n1CC(=O)N1CCCCCC1 do in these assays?
Artemis inh: -0.4

What do the screens show for `O=C(NC1CCCCCC1)C1CCCN(S(=O)(=O)c2cccs2)C1` (stereo not given)?
Artemis inh: 4.8

What do the screens show for `CCN1/C(=C/c2ccc3ccccc3[n+]2CC)C=Cc2ccccc21`?
Artemis inh: 37.8*

Results for c1cncc(-c2nnc3sc(C4CCCCC4)nn23)c1 ?
Artemis inh: 2.4

How did CCn1cc(C(=O)NCc2ccc3c(c2)OCO3)c(=O)c2cc(F)c(N3CCN(C(=O)c4ccco4)CC3)cc21 do in these assays?
Artemis inh: 17.2

What do the screens show for `O=c1c2ccccc2nc(N/N=C/c2c(O)ccc3ccccc23)n1O`?
Artemis inh: 61.0*

What do the screens show for `CC1=NOC(=O)/C1=C\c1ccc(-c2cc(Cl)ccc2Cl)o1`?
Artemis inh: 36.5*

How did O=C(O)c1cc(-c2ccccc2Cl)n[nH]1 do in these assays?
Artemis inh: -8.9

What do the screens show for `CCCc1nc2ccccc2c(=O)n1/N=C/c1ccc(O)cc1O`?
Artemis inh: 4.6

Results for Cc1cc(C)n(-c2nc(NCCO)c3c4c(sc3n2)CCCC4)n1 ?
Artemis inh: -1.6

What do the screens show for `COC(=O)c1ccc(Cl)c(-c2ccc(/C=N/NC(=O)Nc3ccccc3)o2)c1`?
Artemis inh: -1.9

Results for CCC(=O)Nc1ccc(N2CCN(Cc3ccccc3)CC2)cc1 ?
Artemis inh: 10.5

How did CCOC(=O)Cc1csc(NC(=O)COc2ccc(N(C)S(=O)(=O)c3cccs3)cc2)n1 do in these assays?
Artemis inh: 1.4

Results for O=C(NCCN1CCOCC1)c1ccc2ccccc2c1 ?
Artemis inh: 3.0

Results for CCN(CC)C(=O)C(=O)N/N=C/c1ccc(Br)cc1 ?
Artemis inh: -0.7

What do the screens show for `CCCCC(=O)Nc1ccc(N2CCCC2)cc1`?
Artemis inh: 44.3*

What do the screens show for `CCCCOc1cccc(C(=O)NNC(=S)NC2CCCCC2)c1`?
Artemis inh: -2.1

What do the screens show for `O=C(Nc1ccc(N2CCCC2)cc1)C(c1ccccc1)c1ccccc1`?
Artemis inh: 51.7*

How did O=C(Cc1ccccc1)Nc1ccc(N2CCCC2)cc1 do in these assays?
Artemis inh: 58.8*

What do the screens show for `N#Cc1ccsc1NC(=O)COc1ccc(-c2nnco2)cc1`?
Artemis inh: 4.1

How did COc1ccccc1C(=O)Nc1ccc(N2CCCCC2)cc1 do in these assays?
Artemis inh: 1.8

How did Cc1nnc2ccc(N3CCOCC3)nn12 do in these assays?
Artemis inh: 1.4

What do the screens show for `CCN1CCN(CCCNC(=O)C2CCCN(c3nnc(-n4cccc4)s3)C2)CC1` (stereo not given)?
Artemis inh: -6.3

What do the screens show for `COC(=O)CCCCCc1ccc(C(C)=O)s1`?
Artemis inh: 2.9

What do the screens show for `CCCC(=O)N1CCN(c2ccc(NC(=O)C(C)(C)C)cc2)CC1`?
Artemis inh: -6.0

What do the screens show for `Clc1ccc(-c2nnc3sc(-c4ccc(Br)o4)nn23)cc1`?
Artemis inh: -64.4

What do the screens show for `CCC(C)(C)n1nnnc1CN1CCc2ccccc21`?
Artemis inh: 6.0

What do the screens show for `CCN1C(=O)/C(=C2/C=Cc3ccccc3N2C)OC1=S`?
Artemis inh: 4.9

What do the screens show for `C/C(=N\O)c1ccccc1C(=O)O`?
Artemis inh: 46.1*

What do the screens show for `CCC(=O)N1CCN(c2ccc(NC(=S)NC(=O)c3cccc([N+](=O)[O-])c3)cc2)CC1`?
Artemis inh: -3.0

Results for O=C(c1ccc2c3c(cccc13)C(=O)N(O)C2=O)N1CCCCC1 ?
Artemis inh: 47.4*

What do the screens show for `Cc1nc2cc(-c3ccsc3-n3c(C)ccc3C)[nH]n2c(=O)c1Cl`?
Artemis inh: 30.1*

Screening results (PubChem)
